# MEKK2 mut-MEK5: signal of MEK5 binding to mutant human MEKK2 PB1 domain | hit rate 0.35% among 290,000 | percent response, % at 10 µM | bead flow cytometry, Alexa488-MEK5 binding to MEKK2 mutant; in the data active = percent response above about 24%, passing the limit was not always enough
# MEKK2 WT-MEK5: raises or lowers MEK5 binding to wildtype human MEKK2 PB1 domain; Q9Y2U5; bead flow cytometry, Alexa488-MEK5 binding to MEKK2 WT; actives lie on both sides; binding response (% of control), % at 10 µM; hit rate 1.1% among 290,000; in the data active = binding response below about 67% or above about 130%
# DNA FID counter: displaces DNA intercalator in HCV helicase counter-screen | hit rate 0.17% among 290,000 | DNA fluorescent intercalator displacement, fluorescence | inhibition, % at 7.9 µM | AID 1845; in the data active = inhibition above about 37%;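 also: 0% = vehicle and 100% = reference compound; higher means more ethidium bromide displaced from hairpin DNA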
# dFosB act: mouse delta FosB homodimer activation | P13346 | activation, % at 25 µM | purified delta FosB, TAMRA-CDK5 oligo fluorescence polarization; percent of positive-control signal above neutral wells | hit rate 0.99% among 340,000 | AID 493131;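 active = mean activation above about 17%, with every replicate also reaching it, limit read from the data, passing the limit was not always enough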
# MEKK3 PB1 HTS: modulators (inhibitors or enhancers) of MEK5 binding to human MEKK3 PB1 domain. Q99759. binding response (% of control), % at 10 µM. hit rate 1.4% among 290,000. bead-based flow cytometry, Alexa488-MEK5 binding to MEKK3; actives lie on both sides; 0 = blocked by unlabeled MEK5, 100 = vehicle;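 active = binding response more than 3 SD above or below the average of its plate-row segment, actives on both sides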;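 also: Alexa488 bead fluorescence after subtracting the streptavidin-only scavenger bead signal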
# Target sequence (Q99759 whole entry, looked up, the tested form may be a part): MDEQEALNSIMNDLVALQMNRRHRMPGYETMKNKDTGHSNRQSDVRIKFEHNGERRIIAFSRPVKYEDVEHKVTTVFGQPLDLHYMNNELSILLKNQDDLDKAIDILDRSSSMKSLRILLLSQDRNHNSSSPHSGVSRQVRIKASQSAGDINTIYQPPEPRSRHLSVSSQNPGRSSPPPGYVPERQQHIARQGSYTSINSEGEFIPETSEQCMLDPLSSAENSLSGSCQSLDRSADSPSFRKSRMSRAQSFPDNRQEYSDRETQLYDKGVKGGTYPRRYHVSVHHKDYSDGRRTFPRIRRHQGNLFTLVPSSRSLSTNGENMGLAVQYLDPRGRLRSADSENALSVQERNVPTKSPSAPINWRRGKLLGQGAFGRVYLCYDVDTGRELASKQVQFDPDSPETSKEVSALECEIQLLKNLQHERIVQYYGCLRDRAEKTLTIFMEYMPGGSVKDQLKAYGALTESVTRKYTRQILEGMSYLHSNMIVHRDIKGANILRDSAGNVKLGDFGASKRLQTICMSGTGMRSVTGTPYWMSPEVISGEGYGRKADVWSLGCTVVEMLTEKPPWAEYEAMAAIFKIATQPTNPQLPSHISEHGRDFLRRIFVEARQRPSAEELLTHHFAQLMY
# MEKK2wt confirm: raises or lowers MEK5 binding to wildtype human MEKK2, retest. shares compounds with MEKK3 PB1 HTS. bead flow cytometry, Alexa488-MEK5 binding to MEKK2 WT; actives lie on both sides. binding response (% of control), % at 10 µM. hit rate 2.4% among 5,900. AID 1892; in the data active = binding response below about 16% or above about 210%; inactive = in between
# MEKK2mut-MEK5: signal of MEK5 binding to mutant human MEKK2, retest | shares compounds with MEKK3 PB1 HTS | bead flow cytometry, Alexa488-MEK5 binding to MEKK2 mutant | percent response, % at 10 µM | hit rate 2% among 5,900 | AID 1893; in the data active = percent response mostly above about 71%, no sharp cut-off; inactive = mostly below about 38%;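 also: higher means compound restores mutant binding toward wildtype level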
# MEKK3 confirm: MEKK3-MEK5 PB1 inhibition, single concentration confirmation; binding response (% of control), % at 10 µM; shares compounds with MEKK3 PB1 HTS; hit rate 1.8% among 5,900; bead flow cytometry, Alexa488-MEK5 binding to MEKK3; stronger effect = lower value;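 active = binding response below 72% of control, or above a set upper limit, though filed actives all read lower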;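 also: 100% = DMSO only wells and 0% = binding blocked by excess unlabeled MEK5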
# * marks the source's active call; other numbers are inactive results; . = no result given; [ ] = another dose, or the depositor's remark. The list is not random: actives were taken first. Their share in the collection is about 2.9%.
SMILES,MEKK2 mut-MEK5,MEKK2 WT-MEK5,DNA FID counter,dFosB act,MEKK3 PB1 HTS,MEKK2wt confirm,MEKK2mut-MEK5,MEKK3 confirm
O=C(c1ccc2nc(Cc3cccc(Cl)c3)oc2c1)N1CCC(O)CC1,-1,98,-23,-4,97,.,.,.
CS(=O)(=O)Nc1ccc(C2=NN(S(C)(=O)=O)C(c3ccc4nccnc4c3)C2)cc1 (configuration not stated),.,.,-7,10,3.0*[inhibitor],70,-6,73
O=C(Nc1ccccc1-c1ccccc1)NC1CCN(C(=O)N2CCOCC2)CC1,4,120,-18,-9,122*,107,10,102
CCOc1cc(/C=C2\SC(=Nc3ccccc3)N(c3ccccc3)C2=O)ccc1OCC(=O)O,1,106,-7,-3,107,.,.,.
O=S(=O)(c1ccc(F)c(F)c1F)N1CCN(C(=S)NCc2ccccc2)CC1,-3,95,-12,8,101,.,.,.
Cc1cc(N)ccc1-n1c(C)ccc1C,-7,90,-32,-22,91,.,.,.
Cc1ccc(S(=O)(=O)N2CCN(CC(=O)N/N=C/C=C/c3ccccc3)CC2)cc1,0,106,-32,-8,138*,97,1,103
CN(C)CCCN(C(=O)c1ccc(S(=O)(=O)N(C)Cc2ccccc2)cc1)c1nc2c(F)cccc2s1,40*,196*,13,3,110,176,34,108
CC(C)OC(=O)C1OC1(C)c1ccccc1 (configuration not stated),.,.,.,1,.,.,.,.
COc1ccccc1NC(=O)COC(=O)COc1cccc2c1OC(C)(C)C2,.,.,.,-6,.,.,.,.
CCN(CC)c1ccc(NC(=O)CSc2n[nH]c(-c3ccco3)n2)cc1,.,.,.,-11,.,.,.,.
COCCNC(=O)CSc1ccc(-c2nc3ccccc3[nH]2)cn1,7,105,-6,-8,104,.,.,.
NC(=O)c1ccc(-n2nnnc2Oc2ccccc2)cc1,-9,83,-1,-5,81*[inhibitor],103,4,105
COCc1cc(C)nc(Nc2ccccc2OC)c1C#N,3,100,-12,3,102,.,.,.
Cc1cccc(S(=O)(=O)NC2CCCCCCC2)c1,-3,98,-30,-4,103,.,.,.
O=C(c1ccc(Cl)cc1)c1c[nH]c(C(=O)NNc2ccccc2)c1,-4,97,-6,7,97,.,.,.
CCC(C)(C)n1nnnc1C(c1ccncc1)N1CCN(c2cccc(OC)c2)CC1 (configuration not stated),-4,98,-23,-11,87,.,.,.
CCN(C(=O)c1ccco1)c1nnc(-c2ccc(OC)cc2)s1,4,78,-2,-16,66*[inhibitor],104,-2,103
CNC(=S)N/N=C(\C)c1ccccc1,28,128,0,-2,132*,109,2,103
CN(C)CCN(C(=O)c1ccc2c(c1)OCCO2)c1nc2c(Cl)cccc2s1,15,123,5,-8,110,.,.,.
COc1ccc(OC)c(-c2nc(C(=O)NC3CCN(Cc4ccccc4)CC3)cc3c2[nH]c2ccccc23)c1,24*,146*,24,-2,104,153,40,111
O=C(Cn1cnc([N+](=O)[O-])n1)N/N=C/c1cc(Cl)ccc1O,17,121,3,3,135*,110,6,106
O=C(O)Cn1cc(/C=N/Nc2ccc([N+](=O)[O-])cn2)c2ccccc21,2,107,-23,0,104,.,.,.
COc1ccc(OC)c(-n2c(=O)c3ccccc3c3ccccc3c2=O)c1,0,99,-12,-12,72*[inhibitor],98,1,98
CCC(C)NCCOCCOc1ccc(C)cc1Br (configuration not stated),5,109,18,-1,102,.,.,.
